About 79,000 compounds went through this panel and 15% of them were active in at least one assay; those are over-represented in the sample as a whole. Activity calls are given as the source filed them. Rule as the data show it: active = growth inhibition above about 70%; inactive = the rest.
Legend:
[1] = NCI Yeast Anticancer Drug Screen. Data for the rad50 strain (AID 155);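 also: 0% = growth of vehicle-only cultures of the same strain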; conditions: S. cerevisiae rad50 strain growth inhibition; at 50.0 µM; active compounds read high
Procedure, shortened: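 A DNA repair-deficient yeast mutant serves as the test organism; compound-induced growth inhibition is calculated against vehicle-treated cells.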

[2] = NCI Yeast Anticancer Drug Screen. Data for the mec2-1 strain (AID 157); conditions: S. cerevisiae mec2-1 strain, at 50.0 µM, active compounds read high
Procedure, shortened: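 Mutant yeast (mec2-1) grown with compound; growth inhibition relative to vehicle control reported.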

[3] = NCI Yeast Anticancer Drug Screen. Data for the sgs1 mgt1 strain (AID 161);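 also: 0% = growth of cultures given vehicle only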; conditions: S. cerevisiae sgs1 mgt1 strain, at 50.0 µM, active compounds read high
Procedure, shortened: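 Compounds are added to genetically altered yeast, and growth is compared with cultures given vehicle alone to give percent inhibition.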

[4] = NCI Yeast Anticancer Drug Screen. Data for the cln2 rad14 strain (AID 165);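 also: 0% = growth equal to vehicle treated cultures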; conditions: S. cerevisiae cln2 rad14 strain, at 50.0 µM, active compounds read high
Procedure, shortened: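 Readout is yeast growth inhibition versus vehicle-treated controls, using a strain with cln2 and rad14 alterations exposed to compound.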

[5] = NCI Yeast Anticancer Drug Screen. Data for the bub3 strain (AID 167); conditions: S. cerevisiae bub3 mutant strain, at 50.0 µM, active compounds read high
Procedure, shortened: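 Inhibition values come from growth of compound-treated mutant yeast normalised to vehicle-treated controls.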

[6] = NCI Yeast Anticancer Drug Screen. Data for the mlh1 rad18 strain (AID 175); conditions: S. cerevisiae mlh1 rad18 strain growth inhibition; at 50.0 µM; active compounds read high
Procedure, shortened: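 Genetically defined yeast (DNA repair-deficient) exposed to compounds; growth inhibition determined relative to vehicle.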

Measured: growth inhibition

CC1(CCOCc2ccccc2)NC(=O)N(CCC#N)C1=O (stereo unspecified)
inactive: [1] 6.9% | [2] -9.65% | [3] -4.6% | [4] -10.2% | [5] 2.55% | [6] 12.6%

CCCN=C(C)C(C)=NCCC
inactive: [1] -18.7% | [2] -15.1% | [3] -15.1% | [4] -11% | [5] -19.4% | [6] -11.3%

COC(=O)c1sc2ccccc2c1C
inactive: [1] -12.4% | [2] -3.6% | [3] -7.05% | [4] -54.9% | [5] -17.8% | [6] 10.7%

Clc1ccc2nsnc2c1Cl
inactive: [1] -0.1% | [2] -1.25% | [3] -3.75% | [4] -19.4% | [5] 7.8% | [6] 8.1%

CC(C)C/C(CC(=O)CCC(=O)Nc1ccccc1[N+](=O)[O-])=N\NC(=O)c1cc2ccccc2cc1O
inactive: [1] 17.8% | [2] 24.1% | [3] -11.8% | [4] 26.2% | [5] 9.8% | [6] 29.9%

Cc1nc(Cl)nc2c1C(=O)Nc1ccccc1N2
inactive: [1] 27.2% | [2] 14.4% | [3] 0% | [4] 2.95% | [5] 28.1% | [6] 15.9%

CCCOC(C)OCCC#CCC(C)OC(=O)CC(Cl)(Cl)Cl (stereo unspecified)
inactive: [1] -13.8% | [2] -21.4% | [3] 10.7% | [4] -5.35% | [5] -16.1% | [6] -9.35%

CCCNC=O
inactive: [1] -6.8% | [2] -7.85% | [3] -13.8% | [4] -14.4% | [5] -5.1% | [6] -5%

CC1=C(C(=O)OCCc2ccc([N+](=O)[O-])cc2)C(c2cccc([N+](=O)[O-])c2)C(C(=O)OC(C)C)=C(C)N1 (stereo unspecified)
inactive: [1] 0.15% | [2] -6.95% | [3] 12.8% | [4] 0.45% | [5] 16.1% | [6] -30.9%

CCOC(=O)c1nnn(Cc2ccccc2)c1N
inactive: [1] -2.1% | [2] -7.35% | [3] 3.75% | [4] 26.1% | [5] 1.7% | [6] -9.35%

CCN(C)c1nc(N(C)CC)c2nc(N(C)CC)nc(N(C)CC)c2n1
inactive: [1] 1.95% | [2] -3.4% | [3] 17.8% | [4] 4.5% | [5] -14.5% | [6] -65.1%

Cc1cn(CCCSCC2OC3OC4C(CO)OC(OC5C(CO)OC(OC6C(CO)OC(OC7C(CO)OC(OC8C(CO)OC(OC9C(CO)OC(OC2C(O)C3O)C(O)C9O)C(O)C8O)C(O)C7O)C(O)C6O)C(O)C5O)C(O)C4O)c(=O)[nH]c1=O (stereo unspecified)
inactive: [1] -21.6% | [2] -9.35% | [3] -18.4% | [4] 0% | [5] -1.85% | [6] -14.2%

Cc1cccc(C(C)(O)c2cnc(C)n2Cc2ccccc2)c1 (stereo unspecified)
inactive: [1] 5.1% | [2] 14.2% | [3] 10.8% | [4] 18.8% | [5] 9.35% | [6] 15.2%

CCCC(=O)N(C)c1ccccc1
inactive: [1] 7.5% | [2] -11.1% | [3] -1.85% | [4] -29.4% | [5] 6.35% | [6] -8.35%

Cc1ccc(SCCN)cc1
inactive: [1] 11.8% | [2] 11.9% | [3] -6.3% | [4] 2.35% | [5] -0.35% | [6] -10.2%

O=C1NC2(CCCC2)C(=O)N2CCCC12 (stereo unspecified)
inactive: [1] -8.65% | [2] -17.6% | [3] 17.7% | [4] -5.75% | [5] 0.3% | [6] 27.2%

OC(CNc1ccc(Cl)nn1)c1ccccc1 (stereo unspecified)
inactive: [1] -3.35% | [2] -10.3% | [3] 21% | [4] 13.4% | [5] 9.7% | [6] -15.2%

CCOC(=O)C1=C(C(=O)c2cccc3ccccc23)C(c2cccc([N+](=O)[O-])c2)C(C(=O)c2cccc3ccccc23)=C(C(=O)OCC)N1
inactive: [1] -12.9% | [2] -7.75% | [3] 13.7% | [4] -26.3% | [5] -45.6% | [6] -25.2%

CNc1ccn(C2OC(CO)C(O)C2O)c(=O)n1 (stereo unspecified)
inactive: [1] -9.5% | [2] -7.5% | [3] -2.05% | [4] 11.9% | [5] 10.1% | [6] 8.25%

Clc1ccc(/C=C/c2ccc3ccccc3n2)cc1
inactive: [1] -2.65% | [2] -11.6% | [3] -13% | [4] -28.3% | [5] -14% | [6] 12%

CS(=O)(=O)OCCN(CCOS(C)(=O)=O)c1ccc(N=Nc2ccccc2C(=O)O)cc1
inactive: [1] 27.9% | [2] 21.9% | [3] 21.6% | [4] 24.8% | [5] 19.1% | [6] 32.4%

CC(C)(C)CC(=O)Nc1ccccc1
inactive: [1] 28.9% | [2] -4.15% | [3] -17.1% | [4] 13.7% | [5] -8.9% | [6] 9.25%

CCCC[N+](C)(CCCC)CCCC
inactive: [1] 9.15% | [2] 9.65% | [3] 7.8% | [4] -1.15% | [5] 14.2% | [6] 3.3%

O=C(Nc1ccc2c(O)c(N=Nc3ccc(N=Nc4ccc(S(=O)(=O)O)cc4)cc3)c(S(=O)(=O)O)cc2c1)c1ccccc1
inactive: [1] 18.9% | [2] -5.8% | [3] 2.9% | [4] -9.1% | [5] 8.8% | [6] 14.7%

O=c1[nH]c(/C=C(\O)c2ccncc2)nc2ccccc12
inactive: [1] -7.6% | [2] -23.2% | [3] -6.45% | [4] 12% | [5] -9% | [6] -17.9%

C/C(=C1\C(=O)Nc2ccccc21)c1cccnc1
inactive: [1] -8.2% | [2] -9.25% | [3] -9.5% | [4] 11.3% | [5] -10.4% | [6] -7.55%

CC(=O)c1cccc(NC(=O)Oc2ccc(C(=O)OCc3ccccc3)cc2)c1
inactive: [4] 42.8%
active: [1] 71.2% | [2] 88.9% | [3] 80.7% | [5] 92.2% | [6] 92.9%

C/C1=C/C2=CC(C)C[C@@H]2C(=O)[C@]2(C)C(=O)CC(C)(C)[C@H]2CC1=O (stereo partly specified)
inactive: [1] 5.5% | [2] -8.6% | [3] 22.4% | [4] 5% | [5] -13.6% | [6] -87.3%

Cc1nc(-c2ccccc2)nc2c1nc(Cc1ccc(Cl)cc1)n2Nc1ccccc1
inactive: [1] 1.7% | [2] -0.3% | [3] 1.6% | [4] -5.75% | [5] -1.45% | [6] 40.5%

C(=C1\CCC/C(=C/c2ccccc2)C1=NNc1ccccc1)/c1ccccc1
inactive: [1] 19.7% | [2] 2.35% | [3] 6.45% | [4] 18.1% | [5] 11% | [6] 24.1%

CCCCCCC#CC(=O)OC
inactive: [1] -3.05% | [2] -21.6% | [3] 1.5% | [4] 15.4% | [5] -11.6% | [6] 24.4%

CCCCc1c2c(nc3c1CCCC3=O)CCCC2
inactive: [1] 8.7% | [2] 8.45% | [3] 27.4% | [4] 15.8% | [5] 37.9% | [6] -0.8%

CC(=O)OC1CC2CCC1(c1ccccc1)C2 (stereo unspecified)
inactive: [1] 0.85% | [2] -25.1% | [3] 0.4% | [4] 14.4% | [5] -1.2% | [6] 3.15%

Cc1[nH]c(=O)[nH]c(=O)c1/C=C/C(=O)NC(CO)CS(C)=O (stereo unspecified)
inactive: [1] -1.5% | [2] -7.15% | [3] 0.75% | [4] 6.1% | [5] 0.75% | [6] 7.05%

COC(=O)C(Cc1cn(C(C)=O)c2ccccc12)P(=O)(OC)OC (stereo unspecified)
inactive: [1] -13.3% | [2] -40.1% | [3] -5.25% | [4] 13% | [5] 25.4% | [6] -11.8%

CC(C)C(C)(O)CO (stereo unspecified)
inactive: [1] -21.9% | [2] 1.75% | [3] -1.2% | [4] 16.8% | [5] -6.2% | [6] -13.7%
